# Test results as given in PubChem BioAssay (NCI).
# The panel holds about 79,000 compounds, 15% with a hit somewhere; the sample as a whole holds those more often. Values without a mark were called inactive. Active and inactive are the calls of the source. Cut-off read from the data, not from the text of the source: active = growth inhibition above about 70%; inactive = the rest.
# What was measured:
# [1] = NCI Yeast Anticancer Drug Screen. Data for the rad52 strain (AID 147);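 note: 0% = growth of vehicle-treated control cultures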; conditions: S. cerevisiae rad52 mutant growth inhibition, active compounds read high
# Procedure, shortened: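 Screen used a yeast mutant impaired in DNA repair. After compound exposure, growth was measured. Values reflect inhibition compared with vehicle-treated cells.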
# [2] = NCI Yeast Anticancer Drug Screen. Data for the wt1 strain (AID 149);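 note: 0% = growth of vehicle-treated wt1 cultures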; conditions: S. cerevisiae wt1 strain (SPY 50644) growth inhibition, active compounds read high
# Procedure, shortened: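 Measured: growth of wt1 yeast under compound versus vehicle treatment, reported as inhibition.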
# [3] = NCI Yeast Anticancer Drug Screen. Data for the rad50EPP+ strain (AID 151);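 note: 0% = growth of vehicle-treated control cultures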; conditions: S. cerevisiae rad50 mutant strain, active compounds read high
# Procedure, shortened: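 Exposing the rad50EPP+ strain to each compound, growth was compared with vehicle-only cultures to give inhibition.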
# [4] = NCI Yeast Anticancer Drug Screen. Data for the rad50 strain (AID 155);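 note: 0% = growth of vehicle-only cultures of the same strain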; conditions: S. cerevisiae rad50 strain growth inhibition, active compounds read high
# Procedure, shortened: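 Growth of the mutant yeast was measured after compound exposure and referenced to vehicle-treated cultures.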
# [5] = NCI Yeast Anticancer Drug Screen. Data for the mec2-1 strain (AID 157); conditions: S. cerevisiae mec2-1 strain, active compounds read high
# Procedure, shortened: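 Readout is yeast growth inhibition, normalised to vehicle-treated controls, in the mec2-1 strain exposed to compound.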
# [6] = NCI Yeast Anticancer Drug Screen. Data for the rad14 strain (AID 159);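 note: 0% = growth of vehicle-treated control cultures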; conditions: S. cerevisiae rad14 strain growth inhibition, active compounds read high
# Procedure, shortened: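 Here, inhibition of yeast growth was measured after compound exposure, using a strain with a genetic defect in DNA damage repair and vehicle-treated cultures as the reference.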
# [7] = NCI Yeast Anticancer Drug Screen. Data for the sgs1 mgt1 strain (AID 161);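 note: 0% = growth of cultures given vehicle only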; conditions: S. cerevisiae sgs1 mgt1 strain, active compounds read high
# Procedure, shortened: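 Percent growth inhibition was derived by comparing compound-exposed mutant yeast with vehicle-exposed cultures. The strain carries alterations in DNA damage repair.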
# [8] = NCI Yeast Anticancer Drug Screen. Data for the CLN2oe strain (AID 163);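 note: 0% = growth of vehicle-only control cultures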; conditions: S. cerevisiae CLN2oe strain, active compounds read high
# Procedure, shortened: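 Values reflect how much compound exposure reduced yeast growth, referenced to vehicle-exposed cells. Assay organism is a strain with a defined genetic change affecting cell-cycle control.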
# [9] = NCI Yeast Anticancer Drug Screen. Data for the cln2 rad14 strain (AID 165);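 note: 0% = growth equal to vehicle treated cultures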; conditions: S. cerevisiae cln2 rad14 strain, active compounds read high
# Procedure, shortened: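 Relative to vehicle controls, growth inhibition of compound-treated cln2 rad14 yeast was recorded.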
# [10] = NCI Yeast Anticancer Drug Screen. Data for the bub3 strain (AID 167); conditions: S. cerevisiae bub3 mutant strain, active compounds read high
# Procedure, shortened: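 Whole-cell yeast assay. The mutant strain was incubated with compounds, and growth inhibition was determined by comparison with vehicle-treated cells.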
# [11] = NCI Yeast Anticancer Drug Screen. Data for the mlh1 strain (AID 171);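 note: 0% = growth of vehicle-treated control cultures of the same strain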; conditions: S. cerevisiae mlh1 strain growth inhibition, active compounds read high
# Procedure, shortened: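 Steps: expose the defined-mutant yeast strain to compound; expose a parallel culture to vehicle; measure growth; express compound effect as inhibition relative to the vehicle culture.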
# [12] = NCI Yeast Anticancer Drug Screen. Data for the sgs1 strain (AID 173);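 note: 0% = growth of vehicle-only control cultures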; conditions: S. cerevisiae sgs1 mutant, active compounds read high
# Procedure, shortened: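 Treat defined-mutant yeast with compound; measure growth; calculate inhibition relative to vehicle-treated cells.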
# [13] = NCI Yeast Anticancer Drug Screen. Data for the mlh1 rad18 strain (AID 175); conditions: S. cerevisiae mlh1 rad18 strain growth inhibition, active compounds read high
# Procedure, shortened: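 Test agents were incubated with a yeast strain of defined genotype (DNA damage repair defect). Inhibition of growth was derived by comparison with vehicle-exposed cultures.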
# [14] = NCI Yeast Anticancer Drug Screen. Data for the rad18 strain (AID 177); conditions: S. cerevisiae rad18 mutant growth inhibition, active compounds read high
# Procedure, shortened: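 A genetically defined yeast mutant impaired in DNA damage repair was treated with test compounds, then its growth was measured against cultures receiving vehicle alone.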
# [15] = NCI Yeast Anticancer Drug Screen. Data for the wt2 strain (AID 169);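 note: 0% = growth of vehicle-treated yeast cultures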; conditions: S. cerevisiae wt2 strain growth inhibition, active compounds read high
# Procedure, shortened: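 Values express reduction in yeast growth under compound treatment, referenced to vehicle-treated cells.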
# [16] = at 5.0 µM (retest, dose inferred, filed as 0.5)
# [17] = at 50.0 µM (retest, dose inferred, filed as 5.0)
smiles,measurement,setting,value
O=[N+]([O-])/C(C(Cl)=C(Cl)Cl)=C1/OCCS1,growth inhibition,[1]; at 1.2 µM,30%
same,growth inhibition,[1]; at 3.7 µM,72% (active)
same,growth inhibition,[1]; at 11.0 µM,97% (active)
same,growth inhibition,[1]; at 33.0 µM,99% (active)
same,growth inhibition,[1]; at 100.0 µM,99% (active)
same,growth inhibition,[2]; at 1.2 µM,4%
same,growth inhibition,[2]; at 3.7 µM,30%
same,growth inhibition,[2]; at 11.0 µM,94% (active)
same,growth inhibition,[2]; at 33.0 µM,99% (active)
same,growth inhibition,[2]; at 100.0 µM,99% (active)
same,growth inhibition,[3]; at 1.2 µM,20%
same,growth inhibition,[3]; at 3.7 µM,37%
same,growth inhibition,[3]; at 11.0 µM,61%
same,growth inhibition,[3]; at 33.0 µM,77% (active)
same,growth inhibition,[3]; at 100.0 µM,64%
same,growth inhibition,[4]; at 1.2 µM,19%
same,growth inhibition,[4]; at 3.7 µM,56%
same,growth inhibition,[4]; [16],16%
same,growth inhibition,[4]; at 11.0 µM,95% (active)
same,growth inhibition,[4]; at 33.0 µM,99% (active)
same,growth inhibition,[4]; [17],100% (active)
same,growth inhibition,[4]; at 50.0 µM,90.5% (active)
same,growth inhibition,[4]; at 100.0 µM,99% (active)
same,growth inhibition,[5]; at 1.2 µM,24%
same,growth inhibition,[5]; at 3.7 µM,55%
same,growth inhibition,[5]; [16],11%
same,growth inhibition,[5]; at 11.0 µM,97% (active)
same,growth inhibition,[5]; at 33.0 µM,98% (active)
same,growth inhibition,[5]; [17],100% (active)
same,growth inhibition,[5]; at 50.0 µM,93.6% (active)
same,growth inhibition,[5]; at 100.0 µM,98% (active)
same,growth inhibition,[6]; at 1.2 µM,14%
same,growth inhibition,[6]; at 3.7 µM,39%
same,growth inhibition,[6]; at 11.0 µM,96% (active)
same,growth inhibition,[6]; at 33.0 µM,99% (active)
same,growth inhibition,[6]; at 100.0 µM,98% (active)
same,growth inhibition,[7]; [16],40%
same,growth inhibition,[7]; [17],100% (active)
same,growth inhibition,[7]; at 50.0 µM,90.6% (active)
same,growth inhibition,[8]; at 1.2 µM,15%
same,growth inhibition,[8]; at 3.7 µM,44%
same,growth inhibition,[8]; at 11.0 µM,94% (active)
same,growth inhibition,[8]; at 33.0 µM,98% (active)
same,growth inhibition,[8]; at 100.0 µM,99% (active)
same,growth inhibition,[9]; [16],-2%
same,growth inhibition,[9]; [17],99% (active)
same,growth inhibition,[9]; at 50.0 µM,91% (active)
same,growth inhibition,[10]; at 1.2 µM,6%
same,growth inhibition,[10]; at 3.7 µM,27%
same,growth inhibition,[10]; [16],-12%
same,growth inhibition,[10]; at 11.0 µM,90% (active)
same,growth inhibition,[10]; at 33.0 µM,99% (active)
same,growth inhibition,[10]; [17],100% (active)
same,growth inhibition,[10]; at 50.0 µM,92.5% (active)
same,growth inhibition,[10]; at 100.0 µM,98% (active)
same,growth inhibition,[11]; at 1.2 µM,11%
same,growth inhibition,[11]; at 3.7 µM,48%
same,growth inhibition,[11]; at 11.0 µM,97% (active)
same,growth inhibition,[11]; at 33.0 µM,99% (active)
same,growth inhibition,[11]; at 100.0 µM,98% (active)
same,growth inhibition,[12]; at 1.2 µM,42%
same,growth inhibition,[12]; at 3.7 µM,78% (active)
same,growth inhibition,[12]; at 11.0 µM,97% (active)
same,growth inhibition,[12]; at 33.0 µM,99% (active)
same,growth inhibition,[12]; at 100.0 µM,99% (active)
same,growth inhibition,[13]; [16],60%
same,growth inhibition,[13]; [17],100% (active)
same,growth inhibition,[13]; at 50.0 µM,86.2% (active)
same,growth inhibition,[14]; at 1.2 µM,86% (active)
same,growth inhibition,[14]; at 3.7 µM,93% (active)
same,growth inhibition,[14]; at 11.0 µM,97% (active)
same,growth inhibition,[14]; at 33.0 µM,99% (active)
same,growth inhibition,[14]; at 100.0 µM,98% (active)
O=C(O)c1cccc2cccc(-c3c4ccc(=O)cc-4oc4cc(O)ccc34)c12,growth inhibition,[1]; at 1.2 µM,8%
same,growth inhibition,[1]; at 3.7 µM,33%
same,growth inhibition,[1]; at 11.0 µM,79% (active)
same,growth inhibition,[1]; at 33.0 µM,78% (active)
same,growth inhibition,[1]; at 100.0 µM,94% (active)
same,growth inhibition,[2]; at 1.2 µM,-5%
same,growth inhibition,[2]; at 3.7 µM,5%
same,growth inhibition,[2]; at 11.0 µM,54%
same,growth inhibition,[2]; at 33.0 µM,69%
same,growth inhibition,[2]; at 100.0 µM,94% (active)
same,growth inhibition,[3]; at 1.2 µM,10%
same,growth inhibition,[3]; at 3.7 µM,29%
same,growth inhibition,[3]; at 11.0 µM,70% (active)
same,growth inhibition,[3]; at 33.0 µM,73% (active)
same,growth inhibition,[3]; at 100.0 µM,93% (active)
same,growth inhibition,[4]; at 1.2 µM,29%
same,growth inhibition,[4]; at 3.7 µM,56%
same,growth inhibition,[4]; [16],29%
same,growth inhibition,[4]; at 11.0 µM,82% (active)
same,growth inhibition,[4]; at 33.0 µM,79% (active)
same,growth inhibition,[4]; [17],97% (active)
same,growth inhibition,[4]; at 50.0 µM,90.5% (active)
same,growth inhibition,[4]; at 100.0 µM,92% (active)
same,growth inhibition,[5]; at 1.2 µM,18%
same,growth inhibition,[5]; at 3.7 µM,24%
same,growth inhibition,[5]; [16],53%
same,growth inhibition,[5]; at 11.0 µM,85% (active)
same,growth inhibition,[5]; at 33.0 µM,85% (active)
same,growth inhibition,[5]; [17],94% (active)
same,growth inhibition,[5]; at 50.0 µM,91.5% (active)
same,growth inhibition,[5]; at 100.0 µM,93% (active)
same,growth inhibition,[6]; at 1.2 µM,10%
same,growth inhibition,[6]; at 3.7 µM,13%
same,growth inhibition,[6]; at 11.0 µM,55%
same,growth inhibition,[6]; at 33.0 µM,74% (active)
same,growth inhibition,[6]; at 100.0 µM,93% (active)
same,growth inhibition,[7]; [16],1%
same,growth inhibition,[7]; [17],95% (active)
same,growth inhibition,[8]; at 1.2 µM,16%
same,growth inhibition,[8]; at 3.7 µM,9%
same,growth inhibition,[8]; at 11.0 µM,70% (active)
same,growth inhibition,[8]; at 33.0 µM,81% (active)
same,growth inhibition,[8]; at 100.0 µM,90% (active)
same,growth inhibition,[9]; [16],61%
same,growth inhibition,[9]; [17],95% (active)
same,growth inhibition,[10]; at 1.2 µM,34%
same,growth inhibition,[10]; at 3.7 µM,69%
same,growth inhibition,[10]; [16],72% (active)
same,growth inhibition,[10]; at 11.0 µM,91% (active)
same,growth inhibition,[10]; at 33.0 µM,93% (active)
same,growth inhibition,[10]; [17],94% (active)
same,growth inhibition,[10]; at 100.0 µM,92% (active)
same,growth inhibition,[15]; at 1.2 µM,17%
same,growth inhibition,[15]; at 3.7 µM,26%
same,growth inhibition,[15]; at 11.0 µM,48%
same,growth inhibition,[15]; at 33.0 µM,85% (active)
same,growth inhibition,[15]; at 100.0 µM,96% (active)
same,growth inhibition,[11]; at 1.2 µM,7%
same,growth inhibition,[11]; at 3.7 µM,18%
same,growth inhibition,[11]; at 11.0 µM,63%
same,growth inhibition,[11]; at 33.0 µM,87% (active)
same,growth inhibition,[11]; at 100.0 µM,91% (active)
same,growth inhibition,[12]; at 1.2 µM,34%
same,growth inhibition,[12]; at 3.7 µM,31%
same,growth inhibition,[12]; at 11.0 µM,74% (active)
same,growth inhibition,[12]; at 33.0 µM,85% (active)
same,growth inhibition,[12]; at 100.0 µM,95% (active)
same,growth inhibition,[13]; [16],27%
same,growth inhibition,[13]; [17],98% (active)
same,growth inhibition,[13]; at 50.0 µM,90% (active)
same,growth inhibition,[14]; at 1.2 µM,18%
same,growth inhibition,[14]; at 3.7 µM,23%
same,growth inhibition,[14]; at 11.0 µM,71% (active)
same,growth inhibition,[14]; at 33.0 µM,79% (active)
same,growth inhibition,[14]; at 100.0 µM,94% (active)
